The list shows a part of the results. Unmarked numbers belong to inactive results. Active and inactive are the calls of the source.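 How the source made its calls: active means at least twofold enzyme activation in any of six single-dose repeats, which the averaged readout prints as negative percent; inactive means the rest.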

The values that follow come from PubChem BioAssay AID434926 (Sanford-Burnham Center for Chemical Genomics, 2010).

This assay deals with Intestinal-type alkaline phosphatase (Homo sapiens) (UniProt P09923). The assay can be described thus: human IAP activators, confirmation, biochemical, luminescence, single concentration, uHTS hits (AID 434926). As to conditions: purified IAP, CDP-Star luminescence, 30 min; at 8.3 µM; stronger effect = lower value.
Chain of Intestinal-type alkaline phosphatase (Homo sapiens) (P09923 whole entry, looked up): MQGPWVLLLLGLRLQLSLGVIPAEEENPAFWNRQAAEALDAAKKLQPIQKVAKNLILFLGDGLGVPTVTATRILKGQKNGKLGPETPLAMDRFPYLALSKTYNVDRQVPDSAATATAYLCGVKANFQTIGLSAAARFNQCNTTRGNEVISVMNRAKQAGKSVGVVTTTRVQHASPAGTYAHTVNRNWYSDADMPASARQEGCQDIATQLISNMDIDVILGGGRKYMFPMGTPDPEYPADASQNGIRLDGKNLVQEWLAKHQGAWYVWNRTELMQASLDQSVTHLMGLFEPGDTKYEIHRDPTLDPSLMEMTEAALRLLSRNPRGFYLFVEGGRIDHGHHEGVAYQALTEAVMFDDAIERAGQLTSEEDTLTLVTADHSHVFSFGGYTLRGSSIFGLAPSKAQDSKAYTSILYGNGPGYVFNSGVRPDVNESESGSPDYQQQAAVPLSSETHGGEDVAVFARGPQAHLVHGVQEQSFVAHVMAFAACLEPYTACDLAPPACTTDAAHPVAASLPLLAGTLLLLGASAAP
In the case of `COc1cccc(CNS(=O)(=O)c2ccc3c(c2)N(C(C)=O)CCS3)c1`, the activation (%Activity, negative = activation) is -34.5%.
With `Oc1cccc(/C=N/Nc2ccc(Cl)nn2)c1O` the figure was 1.16%.
As to `OC1CN=C2Sc3ccccc3N2C1` (stereo unspecified), the activation (%Activity, negative = activation) is -100% (active).
As to `Cc1ccc(NC(=O)c2cc(-c3ccccc3O)n[nH]2)cc1C`, the activation (%Activity, negative = activation) is -1.54%.
For `N#C/C(=C\c1ccc(O)c(O)c1)C(=O)NCc1ccccc1`, the activation (%Activity, negative = activation) was -0.121%.
In the case of `CCCOCC(O)CC(CC)C(=O)NNC(=S)Nc1ccccc1` (stereo unspecified), the activation (%Activity, negative = activation) is -138% (active).
Regarding `COc1cc(NC(=O)NCC2CCN(Cc3ccc(C)cc3)CC2)cc(OC)c1OC`, the activation (%Activity, negative = activation) was -1.35%.
With `CN1/C(=c2/s/c(=C3/C(=O)N(c4ccccc4)NC3=Nc3ccccc3)n(C)c2=O)C(C)(C)c2ccccc21` the figure was -2.61%; with `Cn1c(=O)c2sccc2n(Cc2ccc(Br)cc2)c1=O`, 6.79%.
With `COc1cc(/C=C2/SC(=S)N(Cc3ccccc3)C2=O)cc(OC)c1O` the figure was 3.41%.
With `COc1cc(NC(=O)COC(=O)c2cnc(C)cn2)c(C)cc1[N+](=O)[O-]` the figure was 6.98%.
